From the supplement of paper PMC6555819

test system: PPARg:RXRa 30nM:10nM, anti-RXR (NR concentration 30 nM, RXRa partner concentration 10 nM); assay: PBM binding z-score (relative to random genomic background probes); higher = stronger binding; sequences stand for … in GC…GCGATTGACAGCGTAGAATGAAGG
How it was run: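 Regression normalization was applied to scanned fluorescence from custom Agilent 4×180K protein-binding microarrays. Before scanning, arrays were incubated 1 h with ligand-free nuclear receptor dimers, and binding was detected with antibodies against each partner (one per run). Binding z-scores use the random background probes as reference.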

Row | Sequence | PBM binding z-score
1 | CCGACTGGGCCAAAGGTTACCATACTCAGTACGA | 9.58
2 | AGTAAAAGTTCATCTAGGTAACGTAAGATATGCT | 1.55
3 | CCTTACGGGTCACTGACAGGTTATATCATTTGGA | 1.54
4 | GCGACTGGGGCATCAGCAGCTTACCATAACTTAA | -0.116
5 | GCTGCTAGGTCAACTAATGGTCAGCTAAAGCTCG | 0.435
6 | CCTACTGGGCCACGAAGGGTCATTGATTCAGTGA | 1.17
7 | ACAGACAGGTGATGAAGGTAACTAAGGCTATCAT | 0.045
8 | TCTTGTAGATCAAGCAGGTTGAGAAAGCCTGAGT | 2.32
9 | TCTATTAGTTGATTAGGGCGACCGAAACAGCGGA | 3.64
10 | CTACCAAGGTGAGCAAGGTCGTTGATTACTATTC | -0.319
11 | ATCGAAAGGTCGTGAGGTGGGTATACAGAAAGGC | 1.29
12 | CTCGAAAGGTCGCTTGAGGTGAGTATACGGATAA | 0.841
13 | CCTTACGGGTCAAGGCTATAGCACGGGTGGTACG | 1.45
14 | AGAATGAGGTTATTAAGATTAGGGAATTGCGGTC | 0.697
15 | TCTCGGAGGACTCGAAAGGTCAGAGCTCGACATC | 2.29
16 | ATCTCTAGGTATAGTTCAGTGAAAGATCGATAGA | 0.666
17 | CATACTAGGTCACGAAAGGTCAAAGTCGAATGAC | 6.31
18 | CCTACTGGGCCCAAGGTCATTGATTCCAATGCTC | 5.33
19 | GGAACGATGGCAAGTTGATAGCAGAGTTTGATGG | -0.448
20 | TCTTGTAGATCATAGGTTAAGAAAGCCGAAGCCT | 4.93

Row | Sequence | PBM binding z-score
21 | CGTCCAAGGTCAAAGGCCAGTGAAGAGATGACGG | 3.55
22 | TCATATAGGTAAACAAGTGAAAGTCCGTAAGTTA | 4.08
23 | CCTTACGGGTCACTGACAGGTTATAACATTTGGA | 1.74
24 | ATATGTACGTTATCGGGTCATTCAGTTTGCGCAT | 0.0555
25 | CCTTCTGGGCCAAGGTCATTGATCAGTCAAAGCA | 1.37
26 | TCTATTCGTTGAAGGGCAACCGACGAGTCCGTTT | 3.64
27 | CATAGTTGGTCAGGAGGTCACACACCGGATATGA | 1.73
28 | CGTCCAAGGTCAGCAGGTCAGTGATAGCGACGTG | 1.15
29 | AACTCTAGGTAACAAGTTCAGTGAAAGAGAGGAC | 0.492
30 | CCTACTGGGCCATTCAGAGTTCATTGATCATATG | 0.0346
31 | CCTACTGGTCCAAAAAGGTCATTGATGCCGATAA | 0.82
32 | AGAATGAGGTTAACATCAGGGAAACAGAATACAT | 1.39
33 | CCTACTGGGCCAAAGGTCATTAATTCCAATGCTC | 12.4
34 | TAGCCTGGGTCAGATCGGGCCAGTATACGCTATA | -0.488
35 | ACAGACAGGTGATGGAGGTAACTCAGGCTATCAT | -0.252
36 | AGAATGAGGTTATTACGATCAGGGAATTGCGGTC | 0.584
37 | TCCTGTAGATCAATAGAGGTTAAGAAAGTGCGCT | 2.77
38 | ACAGACAGGTGATGAGGGTAACTCAGGCTATCAT | 0.142
39 | GCTGCTAGGACAACTGATGGTCAGCTAAAGCTCG | -0.952
40 | ACTAGCAGGCCAAGTTTGGGTCACTCGAACAAAG | -0.62
